Source: PubChem BioAssay
DT40 TDP1 CPT = growth inhibition of DT40 Tdp1-/-;hTDP1 cells with camptothecin (screen for TDP1 inhibitors). chicken DT40 Tdp1-/-;hTDP1 cells + 20 nM CPT, ATP luminescence, 48 h. Potency, µM (highest dose often 46.2 µM), most hits filed as inhibitors. 12% of 420,000 active. AID 686979; also: nearly all actives have a fitted effect of over 55% in size
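Cell growth measured by CellTiter-Glo luminescence after a minimum 48 h, 37 C compound exposure with 20 nM CPT in Tdp1-knockout DT40 cells stably expressing hTDP1, seeded 400/well; qHTS titration format.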
TDP1 block = blocks human tyrosyl-DNA phosphodiesterase 1 | recombinant TDP1, AlphaScreen DNA substrate cleavage | Potency, µM (highest dose often 130 µM), actives largely listed as inhibitors | AID 485290 | 0.28% of 350,000 active; also: nearly all actives have a fitted effect of over 40% in size
Target sequence (Q9NUW8 whole entry, looked up): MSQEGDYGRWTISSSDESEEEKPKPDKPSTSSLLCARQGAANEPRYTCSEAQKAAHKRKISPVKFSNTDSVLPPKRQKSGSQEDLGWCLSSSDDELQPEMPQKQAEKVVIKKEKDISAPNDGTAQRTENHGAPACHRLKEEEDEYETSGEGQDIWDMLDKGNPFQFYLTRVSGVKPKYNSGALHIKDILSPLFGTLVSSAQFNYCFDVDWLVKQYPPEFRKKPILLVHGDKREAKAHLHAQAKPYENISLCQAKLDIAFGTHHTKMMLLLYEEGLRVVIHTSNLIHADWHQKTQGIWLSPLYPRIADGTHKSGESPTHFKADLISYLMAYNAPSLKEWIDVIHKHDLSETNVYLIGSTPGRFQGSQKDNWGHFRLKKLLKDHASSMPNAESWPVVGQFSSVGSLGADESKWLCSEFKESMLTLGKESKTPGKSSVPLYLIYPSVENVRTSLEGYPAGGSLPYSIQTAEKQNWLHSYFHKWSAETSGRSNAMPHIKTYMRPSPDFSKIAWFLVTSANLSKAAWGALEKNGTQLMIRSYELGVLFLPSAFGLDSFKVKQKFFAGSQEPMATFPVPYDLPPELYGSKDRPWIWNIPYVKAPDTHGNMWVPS
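Recombinant human Tdp1 (E. coli-expressed, 1 nM final) preincubated with compounds 15 min at room temperature, then 5'-biotin/3'-phosphotyrosine-FITC DNA substrate (15 nM final) added for 5 min. AlphaScreen beads (10 ug/ml final) added 10 min; cleavage lowers signal.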
IL-1B inflam inh = inflammasome signaling inhibition, IL-1 beta readout | THP-1 LPS/ATP IL-1B secretion, AlphaLISA, 16 h; stronger effect = lower value | 4.7% of 360,000 active | activity change, % at 57.5 µM; in the data active = activity change below about -50%; inconclusive = mostly about -30% to -49%
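THP-1 cells pretreated 1 hr with compounds (up to 57.5 uM final), then stimulated with LPS (250 ng/mL final) plus ATP (1.25 mM final); secreted IL-1B measured by AlphaLISA after 16 hr, decreased signal indicating inhibition.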
CtBP-E1A blk = inhibitors of CtBP/E1A interaction; AlphaScreen GST-E1A/His-CtBP binding, 1536-well; stronger effect = lower value; activity change, % (concentration not given with the values); 0.49% of 340,000 active; AID 651724; in the data active = activity change below about -65%; inconclusive = mostly about -30% to -63%
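Protein mix (5X: 125 nM each GST-E1A, His-CtBP) was incubated with pinned compound 2 h at 37 deg C in dark, in 50 mM Tris pH 8.0 buffer with 300 mM NaCl. Glutathione donor and nickel acceptor beads followed; AlphaScreen signal read after 1 h.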
TDP1 cell noCPT = qHTS for Inhibitors of human tyrosyl-DNA phosphodiesterase 1 (TDP1): qHTS in cells in absence of CPT; DT40 Tdp1-/- hTDP1 cells, no CPT, ATP luminescence, 48 h; Potency, µM (titrated, usually from 46.2 µM), hits mostly inhibitors; 15% of 420,000 active; also: nearly all actives have a fitted effect of over 55% in size
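Stably hTDP1-transfected Tdp1-null chicken DT40 cells were treated with library compounds minus camptothecin and grown for at least 48 hr at 37 °C, after which cellular ATP was quantified by luminescence.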
Six1-Eya2 blk = Six1/Eya2 interaction inhibition. Q15475+O00167. activity change, % (no concentration beside the values). AID 651725. 0.56% of 360,000 active. AlphaScreen GST-Six1/His-Eya2 binding, biochemical; stronger effect = lower value; in the data active = activity change below about -65%; inconclusive = mostly about -30% to -63%
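AlphaScreen luminescence read after one hour at 37 °C in darkness. Pin-transferred compounds met GST-Six1 and His-Eya2 protein (5X stock 250 nM/500 nM) plus glutathione donor and Ni-chelate acceptor beads (5X, 50 ug/mL).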
Numbers stand for hits; n = inactive; u = inconclusive; x = no result shown; [ ] = another dose, or the depositor's remark. Shown are actives, neighbours in structure and some others; about 18% of the full set was active somewhere. Unless noted, calls follow the shape of the dose curve; as a rule, active = well fitted curve in the direction sought with a large enough effect; inconclusive = small, poorly fitted or top-dose-only effect, or another doubt; inactive = no such curve, though single readings can be large; an effect the other way counts as inactive or inconclusive.

SMILES | DT40 TDP1 CPT | TDP1 block | IL-1B inflam inh | CtBP-E1A blk | TDP1 cell noCPT | Six1-Eya2 blk
C=CCc1cccc(/C=N/NC(=O)C(=O)Nc2ccc(C)cc2)c1O | 3.7µM | n | n | x | 5.2µM | n
COc1ccc(C(=O)c2cn(CC(=O)Nc3ccc4c(c3)OCCO4)c3ccc(OC)cc3c2=O)cc1 | 20.6µM | x | x | x | u | x
COc1ccc(S(=O)(=O)N2CCN(Cc3ccc(OC)c(OC)c3)CC2)cc1 | n | x | n | n | u | n
COc1cccc(CNC(=O)c2ccc3c(c2)sc2nc(-c4ccccc4)cn23)c1OC | 9.2µM | n | x | x | 5.8µM | x
Cc1ccc(CSc2nc3ccccc3c3nc(CCn4c(C)nc5ccccc54)nn23)cc1 | n | n | x | x | n | x
CCCc1nnc(NC(=O)CCC(=O)N2CCCCC2CC)s1 (centres undefined) | n | n | n | n | n | n
O=C(CSC1=NS(=O)(=O)c2ccccc21)Nc1ccccc1 | 1.8µM | n | n | n | 2.6µM | n
Cc1nc(Nc2ccc(Cl)cc2)c2oc3ccccc3c2n1 | u | x | n | n | u | n
Nc1cc(Cl)nc(N/N=C/c2c(O)ccc3ccccc23)n1 | u | n | n | n | 16.4µM | u
O=C1[C@H](Cc2ccccc2)NCC=CC[C@H](c2ccc(Cl)cc2)N1Cc1ccccc1 | u | x | -52 | n | u | n
Cc1cc(O)cc2c1O[C@](C)(CCC(=O)O)CC2 | n | x | x | x | n | x
O=C(c1cc(Cl)cc(Cl)c1)N1CCN(c2cc(C(F)(F)F)nc3ccccc23)CC1 | 21µM | n | n | x | 12µM | n
O=C(Nc1ccc(S(=O)(=O)N2CCOCC2)cc1)c1cc(-c2cc(Cl)ccc2O)n[nH]1 | 6.51µM | n | u | x | 5.8µM | n
CCOC(=O)C1CCN(C(=O)C2CCN(S(=O)(=O)c3c(C)noc3/C=C/c3ccc(C)cc3)CC2)CC1 | u | n | x | x | 5.2µM | x
COc1ccc(N=c2cc(-c3ccc(OC)cc3)oc3ccccc23)cc1 | u | n | x | n | 23µM | u
O=[N+]([O-])c1ccc(OCC2CC(c3ccccc3)=NO2)cc1 (centres undefined) | n | n | n | n | u | n
Oc1ccccc1N=Cc1c(O)ccc2oc3c(c12)CCCC3 | u | n | n | n | u | n
COc1ccc(C(=O)OCC(=O)NC(=O)Nc2ccccc2F)c(OC)c1 | n | n | n | x | n | n
Cc1c[nH]c2cccc(OCC(O)CNC(C)(C)C)c12 (centres undefined) | n | n | n | n | n | n
COc1ccc(/C=N/NC(=O)c2cc(-c3cccn3C)n[nH]2)cc1OC | u | n | u | u | 18µM | u
CC(=O)N1c2c(cc(Br)cc2S(=O)(=O)Nc2c(C)n(C)n(-c3ccccc3)c2=O)CC1C (centres undefined) | n | n | n | n | n | n
O=C(O)c1ccc(NC2=C/C(=N/S(=O)(=O)c3ccccc3)c3ccccc3C2=O)cc1 | 2.6µM | n | -97 | u | 3.7µM | u
S=C(NCCc1ccccc1)NCc1cccc(Cl)c1 | n | n | n | n | n | n
Cc1ccc(S(=O)(=O)Nc2ccc3c(c2)nc(CCN2CCCC2)n3C)cc1 | u | n | -76 | n | u | n
COc1cccc(-c2cc(C(F)(F)F)n3nc(C(=O)N4CCCCC4c4cccnc4)cc3n2)c1 (centres undefined) | 16µM | n | -72 | n | 16µM | n
COc1ccc(/C=C/C(=O)OCC(=O)Nc2cc3oc4ccccc4c3cc2OC)cc1 | x | n | x | x | x | x
COC(=O)[C@]12CCCCC=C1N(Cc1cccc3ccccc13)C(=O)[C@H](CC(=O)N1CCN(C(=O)c3ccco3)CC1)C2 | u | x | n | n | u | n
O=C(NCCc1ccccc1Cl)C1CCN(c2nc3ccccc3nc2C(F)(F)F)CC1 | u | n | x | x | u | x
Cn1c(/N=C(\N)c2ccccc2)nc2ccccc21 | u | x | n | n | u | n
COc1ccc(-c2cc(OC(=O)c3cccc(C)c3)c3c(C)oc(C)c3c(=O)c2)cc1 | u | n | x | x | u | x
